Measured values: PubChem BioAssay (EPA / NIEHS)
The source made the active and inactive calls. The calls were made as follows: active = hit-call score of the fitted dose curve at least 0.9, where 1 is the maximum; inactive = score below 0.9.

Read-out: Human Leukocyte Antigen - DR isotype (HLADR), HLA-DRA (gene 3122)
Test: BSK_3C_HLADR: BioMAP Diversity Plus: 3C Assay for Human Leukocyte Antigen - DR isotype (HLADR) Biomarker Activity (AID 2283019)
Conditions: primary human endothelial cells (HUVEC); actives raise or lower the signal
Procedure: BSK_3C is a cell-based, multiplexed-readout assay that uses umbilical vein endothelium, a human vascular primary cell, with measurements taken at 24 hours after chemical dosing in a 96-well plate.BSK_3C_HLADR is an assay component measured in the BSK_3C assay. It measures HLA-DR antibody related to regulation of gene expression using ELISA technology.Data from the assay component BSK_3C_HLADR was analyzed into 1 assay endpoint. This assay endpoint, BSK_3C_HLADR, was analyzed with bidirectional fitting relative to DMSO as the negative control and baseline of activity. Using a type of binding reporter, gain or loss-of-signal activity can be used to understand changes in the signaling as they relate to the gene HLA-DRA. Furthermore, this assay endpoint can be referred to as a primary readout, because this assay has produced multiple assay endpoints where this one serves a signaling function. To generalize the intended target to other relatable targets, this assay endpoint is annotated to the cell adhesion molecules intended target family, where the subfamily is MHC Class II.
The levels of cell surface (or secreted, indicated by the prefix "s") biomarker endpoints were measured by ELISA. Overt cytotoxicity to cells in confluent adherent cultures (all systems other than the BT system) was assessed by measuring total protein levels using sulforhodamine B (SRB) staining in parallel cultures at the time of biomarker measurements, indicated as SRB endpoints. For proliferation assays for adherent cell types, individual cell types are cultured at sub-confluence and relative cell numbers quantified by SRB staining at time points optimized for each system (48 h: 3C and CASM3C systems; 72 h: BT and HDF3CGF systems; 96 h: SAg system). SRB was performed by staining cells with 0.1% SRB after fixation with 10% TCA and reading wells at 560 nm.Viability and proliferation of PBMC (T cells) was quantified by Alamar Blue reduction for the SAg and BT systems. For PBMC viability (referred to as PBMC Cytotoxicity within the assay endpoint names), cells were plated (75,000/well in a 96-well plate) and then chemical samples added for 1 h before addition of activators, SEB and TSST-1 (20 ng/mL final concentration each). Cells were incubated for 90 h. Then, Alamar Blue (20 uL/well) (Invitrogen, Cat DAL1100) was added for 6 h, and the plates were read with a fluorescence microplate reader at 546/580 nm (excitation/emission). For PBMC proliferation, cells were plated and activated as above but incubated for only 16 h prior to addition of Alamar Blue. Plates were read after 6 h.

SMILES | AC50 | outcome
O=C(OC[C@H]1O[C@@H](OC(=O)c2cc(O)c(O)c(OC(=O)c3cc(O)c(O)c(O)c3)c2)[C@H](OC(=O)c2cc(O)c(O)c(OC(=O)c3cc(O)c(O)c(O)c3)c2)[C@@H](OC(=O)c2cc(O)c(O)c(OC(=O)c3cc(O)c(O)c(O)c3)c2)[C@@H]1OC(=O)c1cc(O)c(O)c(OC(=O)c2cc(O)c(O)c(O)c2)c1)c1cc(O)c(O)c(OC(=O)c2cc(O)c(O)c(O)c2)c1 | 9.13 µM (active) | –
CCCCC(CC)COC(=O)c1ccc(C(=O)OCC(CC)CCCC)cc1 (stereo not given) | – | inactive
CC(C)=CCCC(C)CCO (stereo not given) | – | inactive
O=C(O)CCN(C1(C(=O)NO)CCCC1)S(=O)(=O)c1ccc(Oc2ccc(F)cc2)cc1 | – | inactive
C=CCCCCCCCCC(=O)O | – | inactive
Cn1c(=O)cc(Oc2ccc(F)cc2F)c2cnc(NCC(C)(C)O)nc21 | 3.11 µM (active) | –
CN(C)c1ccc(Cc2ccc(N(C)C)cc2)cc1 | 31.8 µM (active) | –
CC(=O)OC[C@H]1O[C@@](COC(C)=O)(O[C@H]2O[C@H](COC(C)=O)[C@@H](OC(C)=O)[C@H](OC(C)=O)[C@H]2OC(C)=O)[C@@H](OC(C)=O)[C@@H]1OC(C)=O | – | inactive
CC(C)CCCCCCOC(=O)c1ccc(C(=O)OCCCCCCC(C)C)c(C(=O)OCCCCCCC(C)C)c1 | – | inactive
COC(=O)c1ccccc1O | – | inactive
O=C(O)CC(O)C(=O)O (stereo not given) | – | inactive
Nc1cccc(N)c1 | – | inactive
CC(C)=CCCC(C)=CC=O | – | inactive
CCOCCOCCOCCO | – | inactive
C[C@](N)(Cc1ccc(O)c(O)c1)C(=O)O | – | inactive
CCNc1ccccc1 | – | inactive
CC(C)(O)c1coc(S(=O)(=O)NC(=O)Nc2c3c(cc4c2CCC4)CCC3)c1 | – | inactive
Cc1ccc(C)c(O)c1 | – | inactive
C1=CCCC=CCCC=CCC1 | – | inactive
CCOC(=O)CC(CC(=O)OCC)(OC(C)=O)C(=O)OCC | – | inactive

SMILES | AC50 | outcome
CCCCCCCCCCCCc1ccccc1 | 33.2 µM (active) | –
Cn1c(=O)c2c(ncn2C)n(C)c1=O | – | inactive
Nc1ccc(Nc2ccccc2)cc1 | 2.83 µM (active) | –
Cc1c(-c2cccnc2)c2ccccc2n1CCCCC(=O)O | – | inactive
On1ccccc1=S | 12.9 µM (active) | –
CC(C)c1cccc(C(C)C)c1N1C(=O)c2ccc(O)cc2C1=O | 8.36 µM (active) | –
Cc1ccc(O)cc1 | – | inactive
COc1ccc(-n2nc(C(F)F)cc2-c2ccc(S(C)=O)cc2)cc1 (stereo not given) | – | inactive
Clc1nc(Cl)c(Cl)c(Cl)c1Cl | 31.2 µM (active) | –
COCCOCCOCCOC | – | inactive
CC(C)=CCC/C(C)=C/CO | – | inactive
CCC(C)(C)C(=O)O[C@H]1C[C@@H](C)C=C2C=C[C@H](C)[C@H](CC[C@@H]3C[C@@H](O)CC(=O)O3)[C@H]21 | 25.8 µM (active) | –
CC(C)CCO | – | inactive
CC/C(=C\C(=N/O)C(N)=O)C(C)[N+](=O)[O-] (stereo not given) | – | inactive
CNS(=O)(=O)c1cc(C(=O)N2CCC(CCN3C4CCC3CC(n3c(C)nc5ccccc53)C4)(c3cccc(F)c3)CC2)c(Cl)cc1F (stereo not given) | 28.9 µM (active) | –
O=C1CCCCCN1 | – | inactive
CCOCCO | – | inactive
CC(C)CC(C)(O)C#CC(C)(O)CC(C)C (stereo not given) | – | inactive
Cc1ccc(S(=O)(=O)O)cc1C | – | inactive
O=P(OC(CCl)CCl)(OC(CCl)CCl)OC(CCl)CCl | – | inactive
